From the supplement of paper PMC3724861
The sample as a whole holds a higher share of hits than the screen did. The hit rate among all sequences tested is not known here.

These sequences were tested on T1, Caupolican (Caup) homeodomain DNA-binding domain (assay: PBM E-score (8-mer, recovered from the published 9-mer minima) (E-score (dimensionless, -0.5 to 0.5)); Drosophila protein; higher = stronger relative binding preference, active = 0.31 or more).
T1 sequence: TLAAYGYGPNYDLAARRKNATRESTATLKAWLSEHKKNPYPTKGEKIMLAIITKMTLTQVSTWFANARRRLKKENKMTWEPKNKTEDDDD
Outline: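 Caup's homeodomain DNA-binding domain (residues 214-303) was made by in vitro transcription and translation and applied at 100 nM to custom-designed protein binding microarrays. Each value is an enrichment score that gives relative binding preference for a short DNA word, with higher meaning stronger. The 8-mer values were recovered from published 9-mer scores, each of which was the minimum of its two constituent 8-mer scores. A cutoff of 0.31 marks candidate sites.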

PBM E-score, inactive:
AAGTGTAT 0.144
CCTACATA 0.153
TCCACACA 0.0566
GCTGTACA 0.268
TTCACGAA 0.0673
AAATCTAA 0.0434
ACAAAAAC 0.117
TCACATAA 0.182
CACTGAAG -0.0338
CGACAAGC 0.224
GAATCCCC -0.127
CTGTATAC 0.246
GCAAGTCC -0.0418
GATCGCAC 0.0699
CTAGCGTA -0.0972
ACACGGTG 0.307
CCAGCCGG -0.247
AGAAGATC -0.0662
CCATGGTA 0.133
AGATTTTA 0.0905
ATTGCCCG -0.0341
GATGTAGA 0.208
GCAGTCCC -0.194
GCATGCGC -0.104
CTCTGTAA 0.12
CAGATGTA 0.247
ATTACTAC 0.293
GCGGTTCA -0.101
ATGTGTGG 0.0766
ATTAGATG 0.235
CTCTCAGC -0.19
AGAAGAGG -0.176
CTATATTA 0.168
CAAACATA 0.292
TCAACGAA 0.0771
ATTATGTC 0.227
CAACATTC 0.0579
CGGGAGCA -0.149
CTCGCACA -0.0236
CAATGCTG -0.0134
ACGAACCT -0.0743
CGTATAGC -0.0127
TCGTATAA 0.121
CACTACAC 0.206
GTTTTTGA 0.084
CACGAAAG 0.0338
ACTAAACC 0.00838
AAGTACAG 0.204
CACCCTAG -0.0221
GTGTTAGA 0.224
ACCGGGCC -0.228
CCGTTTTC -0.0987
GCGGTGCC -0.251
CAAATACA 0.245
GAATACAC 0.25
TCTATCCA -0.0275
GACATCAA 0.296
TTATCAAA 0.109
ATAGCTCG -0.0531
GCGTGTCC 0.223
CATGGCCC -0.169
ACAGTTTG 0.0438
AATAAATA 0.202
AGTTGTCG 0.235
ACGTAAGG -0.042
AGTTAACA 0.265
GCATACAA 0.247
AGATCCCT -0.128
ATAGCTTG 0.0692
CTATGCTC 0.0374
CTCACGAA 0.0184
ATGTTTAG 0.284
GTAGCAAC 0.128
CGCATGCC -0.0847
AATTAACC 0.0386
CGAACAAA 0.157
GGCTTAGA -0.112
CACATGGG -0.0556
ATTGTTAA 0.21
AGTATCTA 0.166
AATGTCGC 0.191
AATCGAGC 0.0234
ATGTTTGG 0.229
GATTGTAC 0.235
TCACATGA 0.182
AAAAGTAT 0.121
ATCCTTCG -0.116
ACCATGCT 0.14
AATATGTG 0.259
ACCAGTTC -0.0567
AAGACTGC -0.0769
CGCTAGAA -0.14

PBM E-score, active:
AGTACATG 0.45
GTTTACAA 0.343
AACAAGTA 0.33
CTTACAAG 0.343
CTGACAAG 0.341
AATGAACA 0.317
TGTACAAA 0.384
ACATGACT 0.374
TACAAGAA 0.351
ACTTGTAT 0.391
ATATGACA 0.336
AACACGTA 0.316
GATGTACA 0.404
TAGTAACA ≥ 0.316
ACTTGTTC 0.33
ACATGCAT 0.376
CATGTCGG 0.357
CCTTGTAG 0.322
TATGACAA 0.314
GACACGAC 0.347
TTACACAA 0.311
AGTAACAT 0.316
AATTACAT 0.385
